This is one part of the list. Values without a mark were called inactive. Activity calls are given as the source filed them. Cut-off read from the data, not from the text of the source: active = activation above about 17%; inactive = the rest.
target: 5-hydroxytryptamine receptor 5A (Homo sapiens) (UniProt P47898); assay: HTR5A agonists, retest of hits, confirmation, cell-based, luminescence (AID 504915); conditions: HTR5A agonist cell assay, at 9.3 µM, active compounds read high;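 note: 0% = cells with vehicle only and 100% = full reference agonist response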
Sequence (P47898 whole entry, looked up): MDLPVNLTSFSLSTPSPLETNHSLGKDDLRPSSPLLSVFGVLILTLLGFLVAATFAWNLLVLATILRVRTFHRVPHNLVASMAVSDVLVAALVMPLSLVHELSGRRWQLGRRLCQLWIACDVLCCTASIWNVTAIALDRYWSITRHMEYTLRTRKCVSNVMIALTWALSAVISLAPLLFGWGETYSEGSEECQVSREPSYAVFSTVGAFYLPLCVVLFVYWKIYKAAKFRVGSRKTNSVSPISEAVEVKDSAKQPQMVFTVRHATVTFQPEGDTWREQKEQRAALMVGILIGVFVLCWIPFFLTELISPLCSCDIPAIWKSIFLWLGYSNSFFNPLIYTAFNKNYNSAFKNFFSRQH

| SMILES | activation |
| --- | --- |
| CNC(=S)N/N=C/c1ccc(OCc2ccccc2)c(Br)c1 | 0.4% |
| Cc1cccc2sc(N(CCCN(C)C)C(=O)CCS(=O)(=O)c3ccccc3)nc12 | 5.39% |
| Cc1ccc(CCC(=O)Nc2ncc(Cc3cc(Cl)ccc3Cl)s2)o1 | 29.1% (active) |
| CCOc1ccc(NC(=O)Nc2cc(C)on2)cc1 | -2.78% |
| CC(C)OC(=O)c1c(NC(=O)c2ccco2)sc2c1CCCC2 | 0.39% |
| COc1cccc(/C=N/NC(=O)c2[nH]nc3c2CCc2ccccc2-3)c1O | -2.75% |
| Cc1ccc(C(=O)N/C(=C/c2ccco2)C(=O)NCCc2c[nH]c3ccccc23)cc1C | -0.29% |
| CC(=O)N1CCN(c2ccccc2NC(=S)NC(=O)c2cc3ccccc3o2)CC1 | 4.36% |
| O=C(OC12CC3CC(CC(C3)C1)C2)c1ccc(NCc2cc(O)ccc2O)cc1 | 7.13% |
| CCOC(=O)c1cnc2sccn2c1=O | 5.5% |
| CCn1nc(C(=O)OCC(=O)N2c3ccccc3CC2C)c2ccccc2c1=O (centres undefined) | -1.95% |
| CC(=O)COc1ccc2c(-c3ccccc3)cc(=O)oc2c1 | 4.18% |
| CCCOc1ccc(C(=O)C(CCC(CNCC)C(=O)c2ccc(OCCC)cc2)CNCC)cc1 (centres undefined) | -4.56% |
| Cc1c(C(=O)OCC(=O)N2CCCC2=O)oc2ccccc12 | 3.43% |
| COc1ccc(/C=C(\C#N)c2c[nH]c3ccccc23)cc1 | 0.48% |
| O=C(CNCc1ccco1)Nc1cc(S(=O)(=O)N2CCOCC2)ccc1N1CCCC1 | -0.44% |
| CCCN(CCc1ccccc1)C1CCc2c(O)cccc2C1 (centres undefined) | 37.2% (active) |
| Cc1oc2c(F)c(F)c(F)c(F)c2c1S(=O)(=O)Nc1cccc(C(F)(F)F)c1 | -4.5% |
| CC(=O)c1c(C)[nH]c(C(=O)OCC(=O)Nc2c(C)cccc2C)c1C | 1.01% |
| O=C(Nc1ccc(C(=O)N2CCOCC2)cc1)Nc1cccc(C(F)(F)F)c1 | 43.1% (active) |
| COc1ccc(-c2ocnc2C(=O)Nc2ccc3c(c2)CCC3)cc1 | -0.96% |
| O=C(CC(O)(C(F)(F)F)C(F)(F)F)Nc1ccc(Cl)c(Cl)c1 | -1.59% |
| COC(=O)c1cc(C(=O)OCC(=O)Nc2cc(C)on2)cc([N+](=O)[O-])c1 | 1.23% |
| COc1cc2c(-c3ccc4c(c3)OCO4)c(-c3ccsc3)oc(=O)c2cc1OC | -0.88% |

— PubChem BioAssay AID504915 (The Scripps Research Institute Molecular Screening Center, 2011)
